Laboratory results published in the supplement of paper PMC3334620.
The full ranking holds about 33,000 sequences; the median of “E-score (-0.5 to 0.5)” is about -0.056, and the highest 2% start at about 0.38. The sample as a whole holds a higher share of the highest values than the screen did.

biological target: Stb4 (UniProt P50104); assay: PBM E-score (8-mer binding enrichment) (E-score (-0.5 to 0.5)); higher = stronger / more preferred TF binding; conditions: protein concentration: 200 nM; construct: GST-DNA-binding domain
Method: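 Universal 'all 10-mer' protein binding microarrays (Agilent AMADID 015681) probed with GST-tagged S. cerevisiae TFs (full-length or DBD) made by in vitro transcription/translation (PURExpress), about 100-200 nM. Bound TF was detected with fluorescent anti-GST. Each ungapped 8-mer (which stands for itself and its reverse complement) is scored by the PBM enrichment score (E-score), a modified Wilcoxon-Mann-Whitney statistic from -0.5 to +0.5, computed with the Universal PBM Analysis Suite. Scale: above 0.35 generally sequence-specific binding.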

Sequence of UniProt P50104 (P50104 whole entry, the tested form may be a part): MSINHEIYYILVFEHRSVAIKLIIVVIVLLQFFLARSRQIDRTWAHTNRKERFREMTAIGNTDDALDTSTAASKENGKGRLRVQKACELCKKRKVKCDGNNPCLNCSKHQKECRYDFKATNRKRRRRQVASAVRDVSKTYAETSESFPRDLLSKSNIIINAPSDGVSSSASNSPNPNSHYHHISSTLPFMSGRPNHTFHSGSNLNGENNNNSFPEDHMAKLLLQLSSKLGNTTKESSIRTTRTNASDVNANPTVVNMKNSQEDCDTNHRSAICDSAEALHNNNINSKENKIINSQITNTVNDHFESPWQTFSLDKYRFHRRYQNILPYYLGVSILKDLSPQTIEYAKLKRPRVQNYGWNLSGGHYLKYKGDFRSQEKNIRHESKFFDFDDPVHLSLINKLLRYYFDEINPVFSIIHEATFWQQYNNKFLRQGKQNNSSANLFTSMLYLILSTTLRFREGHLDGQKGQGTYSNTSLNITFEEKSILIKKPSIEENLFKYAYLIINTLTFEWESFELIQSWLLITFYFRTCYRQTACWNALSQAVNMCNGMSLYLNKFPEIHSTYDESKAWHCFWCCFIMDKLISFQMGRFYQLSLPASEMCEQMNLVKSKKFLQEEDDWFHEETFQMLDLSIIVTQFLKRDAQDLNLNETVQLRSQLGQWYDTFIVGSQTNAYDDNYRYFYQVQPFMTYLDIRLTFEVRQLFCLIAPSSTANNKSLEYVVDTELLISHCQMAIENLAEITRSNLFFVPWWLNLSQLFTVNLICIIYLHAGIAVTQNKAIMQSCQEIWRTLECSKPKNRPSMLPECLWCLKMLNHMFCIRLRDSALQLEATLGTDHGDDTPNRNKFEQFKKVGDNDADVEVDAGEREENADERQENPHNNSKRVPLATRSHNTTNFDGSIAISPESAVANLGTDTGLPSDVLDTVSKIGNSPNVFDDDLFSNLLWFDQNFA

Row | Sequence | PBM E-score
1 | ATCCGGAA | 0.436
2 | CCGAGCCG | 0.468
3 | GCCTCGAA | -0.0521
4 | CCCGAAGG | 0.394
5 | ACGACGGA | 0.22
6 | CTGCTAGC | -0.23
7 | AGCTCGTA | -0.189
8 | CTACTGAC | -0.0845
9 | AGCGTAGG | -0.0217
10 | CCTGGCAC | -0.00805
11 | GCCGACCA | 0.207
12 | CCTCCCCA | -0.0256
13 | AAGTGCGG | 0.226
14 | ACTACCCA | -0.261
15 | ATGACCCA | -0.283
16 | CACTCGTC | 0.0228
17 | GATCCGGA | 0.421
18 | TATTCGCA | -0.147
19 | CACAGCTC | -0.18
20 | CATCCCGA | 0.401
21 | CAGCCGAC | 0.311
22 | ACACCCGA | 0.445

Row | Sequence | PBM E-score
23 | TCCGAGCA | 0.458
24 | GAGCAGGC | -0.135
25 | CATCGGCA | 0.376
26 | ATCGCCCG | 0.152
27 | CCAGTTGC | -0.0304
28 | CGGATGTA | 0.443
29 | ATTAACAC | 0.00046
30 | ACTAGGTA | -0.202
31 | CTGAAATC | -0.0865
32 | CCAAACAG | -0.345
33 | ATCACGAC | -0.123
34 | CCTTCGCA | -0.236
35 | GCCGGGAC | 0.28
36 | GTTCTCGA | -0.166
37 | CTTCGTCA | -0.177
38 | CCATCCGG | 0.332
39 | ACCAATCT | 0.0037
40 | AGCGACCC | 0.0831
41 | CCGAGGCA | 0.396
42 | AGTCGGAC | 0.176
43 | CAAAGCAA | -0.0355
44 | GAATCCAC | -0.134

Row | Sequence | PBM E-score
45 | GCCATAAC | -0.211
46 | CCCGACGA | 0.34
47 | GGGTCTAA | -0.0158
48 | ACTCGGGA | 0.44
49 | TATGCCAA | -0.209
50 | GAGAGACC | -0.122
51 | TCGGGAGA | 0.391
52 | TATTCCCA | 0.0571
53 | TAAGCCGA | 0.392
54 | AGCTCATA | -0.0221
55 | CTTCCTCA | -0.208
56 | CGGAACTA | 0.449
57 | CGTCTGCA | -0.122
58 | ATTACACA | -0.13
59 | AGGATAAA | -0.0635
60 | GAGGAGGC | -0.196
61 | TGACGGAA | 0.312
62 | ATTTTCCA | -0.0573
63 | CTGGTAGC | -0.224
64 | TACACTGA | -0.0306
65 | GGGATACC | 0.184
66 | CCACCTAC | -0.246

Row | Sequence | PBM E-score
67 | GACGGATC | 0.265
68 | CCCAATCC | 0.0104
69 | CCCTCGTC | 0.0826
70 | CGGGTAAG | 0.336
71 | ACAGCCGG | 0.35
72 | CGGTCGTA | 0.128
73 | GTGCCAAA | -0.0603
74 | GTTTCGAA | -0.145
75 | GTCGGTTA | 0.343
76 | AACCCGAC | 0.324
77 | TGACTCAA | -0.149
78 | AACCCGGA | 0.375
79 | GATTATCA | 0.0201
80 | GACTCGCA | -0.0572
81 | ACTGCCCG | 0.123
82 | CCCGGAAC | 0.416
83 | TGAGAACA | -0.212
84 | AGCGGATG | 0.275
85 | GTAACCGA | 0.386
86 | CCTGAACC | -0.232
87 | GCCCGACA | 0.187
88 | AGTATCCA | 0.0731

Row | Sequence | PBM E-score
89 | CATCCTAA | -0.079
90 | CCCCGACA | 0.16
91 | GTTGCCGA | 0.458
92 | ACTTCGGG | 0.407
93 | CCGCTATA | 0.0382
94 | GACCCGAC | 0.384
95 | CCTTCGGA | 0.474
96 | GCCCCGAA | 0.31
97 | GCATAGCC | -0.0533
98 | GGGATAGA | -0.0799
99 | ACCATAGC | -0.123
100 | ACCCCGAA | 0.369
101 | ACAGATTG | -0.0283
102 | AAAGGGGA | -0.22
103 | GGCTCGGA | 0.466
104 | CACCGAGG | 0.308
105 | GAGGTTCA | 0.012
106 | GTCAGCGA | -0.138
107 | AGCCATTA | 0.0954
108 | ACTCGGCG | 0.326
109 | ATCGGCGA | 0.226
110 | ATTTGGGG | -0.0633
